Assay outcomes: PubChem, National Center for Advancing Translational Sciences (NCATS)
Rows were chosen to be rich in hits. Some 2.3% of all compounds tested hit in one or more screens of this group.
TRPV1 PAM: human TRPV1 potentiation; Q8NER1; TRPV1-expressing cells, Fluo-8 calcium influx, capsaicin EC20 potentiation; potentiation, % at 8.33 µM; 320,000 compounds, 0.02% hits; AID 540277; in the data active means potentiation above about 80%; inconclusive means between about 30% and that limit
Target sequence (Q8NER1 whole entry, looked up): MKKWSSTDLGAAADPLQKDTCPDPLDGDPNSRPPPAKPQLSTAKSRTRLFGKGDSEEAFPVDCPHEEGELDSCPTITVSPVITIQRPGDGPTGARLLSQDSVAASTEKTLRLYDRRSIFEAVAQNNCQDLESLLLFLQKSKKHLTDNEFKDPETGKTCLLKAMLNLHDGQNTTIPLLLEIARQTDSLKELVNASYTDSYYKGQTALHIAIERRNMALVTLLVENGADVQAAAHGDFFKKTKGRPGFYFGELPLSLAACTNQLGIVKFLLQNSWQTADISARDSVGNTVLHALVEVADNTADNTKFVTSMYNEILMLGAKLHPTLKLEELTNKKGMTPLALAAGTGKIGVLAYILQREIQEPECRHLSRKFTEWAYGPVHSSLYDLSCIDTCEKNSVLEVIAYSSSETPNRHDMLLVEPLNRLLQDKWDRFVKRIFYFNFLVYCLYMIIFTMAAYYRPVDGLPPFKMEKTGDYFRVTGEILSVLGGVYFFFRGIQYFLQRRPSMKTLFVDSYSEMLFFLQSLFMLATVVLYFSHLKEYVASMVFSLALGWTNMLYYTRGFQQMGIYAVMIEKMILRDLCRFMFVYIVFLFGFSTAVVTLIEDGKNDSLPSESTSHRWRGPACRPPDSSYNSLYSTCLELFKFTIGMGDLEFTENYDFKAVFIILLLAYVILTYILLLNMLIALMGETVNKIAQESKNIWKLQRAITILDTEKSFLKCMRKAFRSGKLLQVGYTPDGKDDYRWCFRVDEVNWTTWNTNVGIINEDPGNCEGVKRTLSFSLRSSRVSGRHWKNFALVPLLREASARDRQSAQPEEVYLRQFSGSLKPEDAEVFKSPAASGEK
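Fluo-8 calcium influx in TRPV1-expressing cells, kinetic read (ex 480/em 520 nm). Compound added and read 3 min for agonist activity, followed by capsaicin at EC20 final and 2 min further read for enhancement.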
Giardia kill: kills Giardia lamblia | Giardia lamblia trophozoite viability | activity change, % at 7.66 µM, hits read low | 340,000 compounds, 0.15% hits; in the data active means activity change below about -80%; inconclusive means between about -30% and that limit;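 further: parasites exposed to compound for two days anaerobically before the ATP read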
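Viability, read as ATP luminescence: trophozoites at 100 cells/well, compound added, 48 hrs anaerobic at 37 deg C, then 15-30 min room-temperature development before reading.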
ELG1 DNA repair: blocks ELG1-dependent DNA repair in HEK293T cells | Potency, µM (highest dose often 46.1 µM), usual class: inhibitors | HEK293T ELG1-luciferase reporter, luminescence, 16 h; DNA damage induced by 5-fluorouridine | 330,000 compounds, 2.3% hits | AID 504467; further: nearly all actives have a fitted effect of over 55% in size
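5-Fluorouridine DNA damage + compound/DMSO, 2,000 cells/well, 16 h, 37 °C/5% CO2. ONE-Glo, 30 min RT, luminescence. Readout = decrease in reporter signal.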
TRPV1 ag: activates the human vanilloid receptor TRPV1; TRPV1-expressing cells, Fluo-8 calcium influx, agonist mode; activation, % at 8.33 µM; Q8NER1; 320,000 compounds, 0.19% hits; in the data active means activation above about 80%; inconclusive means between about 30% and that limit
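Fluo-8 calcium influx in TRPV1-expressing cells, kinetic read (ex 480/em 520 nm). Compound added and read 3 min for agonist activity, followed by capsaicin at EC20 final and 2 min further read for enhancement.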
FUS suppressor: rescues growth of FUS-expressing yeast. 390,000 compounds, 0.24% hits. S. cerevisiae FUS-expressing, growth rescue, OD600, 24 h. Potency, µM (top dose mostly 76.6 µM), most hits filed as activators; further: nearly all actives have a fitted effect of over 55% in size
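Yeast FUS proteinopathy model; galactose-induced FUS (2%), starting OD 0.005. Cpds in dilution series, 24hr, 30C, 99% humidity. Abs 600 nm growth. Pos ctrl CP55940 (top 92uM final); neg ctrl DMSO.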
Hits are given with their value. Unless noted, the call rests on the fitted dose curve; in most records, active means well fitted curve in the direction sought with a large enough effect; inconclusive means small, poorly fitted or top-dose-only effect, or another doubt; inactive means no such curve, though single readings can be large; an effect the other way counts as inactive or inconclusive.

Screening Cc1cc(NCC2CCCO2)n2c(nc3ccccc32)c1C#N (configuration not stated) returned TRPV1 PAM inactive, Giardia kill inactive, TRPV1 ag inactive and FUS suppressor inactive.
O=C(CCSc1ccc(F)cc1)Nc1ccc(-n2cnnn2)cc1 was read as TRPV1 PAM inactive, Giardia kill inactive, ELG1 DNA repair 18µM, TRPV1 ag inactive and FUS suppressor inactive.
`CC1(C(=O)Nc2cccc3cccnc23)CCN1Cc1ccccc1OC(F)F` (configuration not stated) gave FUS suppressor inactive.
`c1cncc(-c2nc(NCC3CCCO3)c3ccccc3n2)c1` (configuration not stated) gave TRPV1 PAM inactive, Giardia kill inactive, ELG1 DNA repair 23µM, TRPV1 ag inactive and FUS suppressor inactive.
For O=C(Nc1nccs1)c1ccc(-c2cccc([N+](=O)[O-])c2)o1 the results were TRPV1 PAM inactive, Giardia kill inactive, ELG1 DNA repair inconclusive, TRPV1 ag inconclusive and FUS suppressor inactive.
For COC(=O)c1c(C)sc(-c2c(-c3ccc(OC)c(F)c3)[nH]c3c2c(=O)n(C)c(=O)n3C)c1O the results were FUS suppressor inactive.
Screening Cc1ccccc1NCC(=O)N/N=C/c1c(C)c(C(=O)c2ccc(Cl)cc2)n2ccccc12 returned TRPV1 PAM inactive, Giardia kill inactive, ELG1 DNA repair inconclusive and TRPV1 ag inactive.
Cc1onc(-c2ccccc2)c1C(=O)Nc1nnc(C(C)C)s1 was read as TRPV1 PAM inactive, Giardia kill inactive, ELG1 DNA repair inactive, TRPV1 ag inactive and FUS suppressor inactive.
Screening COc1ccc(C(=O)COC(=O)c2cc(S(=O)(=O)N3CCCCC3)ccc2N2CCOCC2)c(OC)c1 returned TRPV1 PAM inactive, Giardia kill inactive, ELG1 DNA repair inconclusive, TRPV1 ag inactive and FUS suppressor 15.8µM.
Screening COc1ccc(CCNc2oc(COc3ccccc3Cl)nc2C#N)cc1OC returned TRPV1 PAM inactive, Giardia kill inconclusive, ELG1 DNA repair 23µM, TRPV1 ag inactive and FUS suppressor inactive.
Screening COc1cccc(C2=CC(=O)C[C@H](c3ccc4c(c3)OCO4)C2)c1OC returned TRPV1 PAM inactive, Giardia kill inactive, ELG1 DNA repair inconclusive, TRPV1 ag inconclusive and FUS suppressor inconclusive.
Cc1ccccc1NC(=S)N/N=C/c1ccc(O)cc1O was read as TRPV1 PAM inactive, Giardia kill inactive, ELG1 DNA repair inconclusive, TRPV1 ag inactive and FUS suppressor inactive.
`COc1cccc(N2CCN(c3c(C#N)c(C(F)(F)F)nn3C)CC2)c1` gave TRPV1 PAM inactive, Giardia kill inactive, ELG1 DNA repair 15µM, TRPV1 ag inactive and FUS suppressor inactive.
`Cc1ccc(NC(=O)c2ccc3c(c2)OCO3)cc1S(=O)(=O)N1CCOCC1` gave TRPV1 PAM inactive, Giardia kill inactive, ELG1 DNA repair 18.3µM, TRPV1 ag inconclusive and FUS suppressor inactive.
`COc1ccccc1C1NC(=O)c2n[nH]c(-c3cccs3)c21` (configuration not stated) gave FUS suppressor inactive.
For CC(=O)c1c(C)[nH]c(C(=O)OCC(=O)Nc2cccnc2Cl)c1C the results were Giardia kill inactive, ELG1 DNA repair inconclusive and FUS suppressor inactive.
Screening CCc1c(C)nc2ncnn2c1NCCc1ccc(OC)c(OC)c1 returned TRPV1 PAM inactive, Giardia kill inactive, ELG1 DNA repair 12µM, TRPV1 ag inactive and FUS suppressor inactive.
For CCOC(=O)c1ccc2c(c1)n(CC)c(/C=C/N(C)c1ccccc1)[n+]2CC the results were TRPV1 PAM inactive, Giardia kill inactive, ELG1 DNA repair inconclusive, TRPV1 ag inactive and FUS suppressor inactive.
Screening CCCc1n(CC)c2ccccc2[n+]1CC(O)COC1CCCCC1 (configuration not stated) returned TRPV1 PAM inactive, Giardia kill inactive, ELG1 DNA repair 3.3µM, TRPV1 ag inactive and FUS suppressor inactive.
For Cc1ccc[n+](CC(=O)c2ccc(-c3ccccc3)cc2)c1 the results were TRPV1 PAM inactive, Giardia kill inactive, ELG1 DNA repair inconclusive and TRPV1 ag inactive.
`Oc1ccc(Oc2ccc3c(C(F)(F)F)cc(C(F)(F)F)nc3n2)cc1` gave TRPV1 PAM inactive, Giardia kill inactive, ELG1 DNA repair 18µM, TRPV1 ag inactive and FUS suppressor inactive.
Screening CCCc1nc2c3ccccc3ccn2c1Cc1cccc(F)c1 returned FUS suppressor inactive.
Screening COc1ccc(-c2cc(C(F)F)n3ncc(C(=O)NCC4CCCO4)c3n2)cc1 (configuration not stated) returned TRPV1 PAM inactive, Giardia kill inactive, ELG1 DNA repair 2.06µM, TRPV1 ag inactive and FUS suppressor inactive.
COc1ccc(-n2c(SCc3nc4ccccc4[nH]3)nc3ccccc3c2=O)cc1 was read as FUS suppressor 35µM.
Screening CC1=C(C(=O)Nc2ccccc2C)C(c2cccnc2)n2nc(SCc3ccccc3F)nc2N1 (configuration not stated) returned FUS suppressor inactive.
`C[C@@H]1C(=O)N(S(=O)(=O)c2ccc([N+](=O)[O-])cc2)[C@H]1c1ccc(F)cc1` gave Giardia kill inactive.
For NC(=O)c1ccsc1NC(=O)COC(=O)c1ccc(Cl)cc1 the results were TRPV1 PAM inactive, Giardia kill inactive, ELG1 DNA repair inactive, TRPV1 ag inactive and FUS suppressor inactive.
O=C(c1ccc2nsnc2c1)N1CCN(c2ccc([N+](=O)[O-])cc2)CC1 was read as TRPV1 PAM inactive, Giardia kill inactive, ELG1 DNA repair 16µM, TRPV1 ag inactive and FUS suppressor inactive.
Screening Cc1cc(C)cc(NC(=O)N2CCC(N3CCCCC3)CC2)c1 returned FUS suppressor inactive.
Screening CCCCc1nc(NCCN2CCOCC2)c(C#N)c2c1COC(C)(C)C2 returned TRPV1 PAM inactive, Giardia kill inactive, ELG1 DNA repair 11.6µM, TRPV1 ag inconclusive and FUS suppressor inactive.
Screening CC(=O)n1cc(N(C(=O)CCl)c2ccccc2)c2ccccc21 returned TRPV1 PAM inactive, Giardia kill inactive, ELG1 DNA repair inconclusive, TRPV1 ag inactive and FUS suppressor inactive.
COc1ccc(NC(=S)NNC(=O)C2CC2c2ccc(C)cc2)cc1 (configuration not stated) was read as TRPV1 PAM inactive, Giardia kill inactive, ELG1 DNA repair inactive and TRPV1 ag inactive.
Screening CC(=O)Nc1ccc(OCC(=O)Nc2ccc(Cl)c(S(=O)(=O)N3CCOCC3)c2)cc1 returned ELG1 DNA repair 5.8µM.
`O=C1C=C(NC2=CC3OC(c4ccccc4)OCC3OC2=O)CCC1` (configuration not stated) gave TRPV1 PAM inactive, Giardia kill inactive, ELG1 DNA repair 13µM and TRPV1 ag inactive.
